Measured values as given in PubChem BioAssay (NCI).
Compounds without any hit were thinned out: in the full panel of roughly 83,000, 20% have a hit.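 Compound tested at a single concentration for 48 hours in 96-well plates; a percent growth value below 10 was scored as active.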 A number with no mark means an inactive call. Activity calls are given as the source filed them.

System: HL-60(TB) leukemia
Assay: NCI-60 one-dose screen, 48 h (100 = growth as untreated, 0 = no growth, -100 = all killed)
Details: 10 µM unless noted

Structure (SMILES)	growth
COc1cc2c(cc1-c1c(C)noc1C)ncc1nc(C3CCC(F)(F)CC3)n([C@H](C)COC(F)F)c12	23.5%
Cc1nc2cc(O)c(O)cc2cc1Oc1ccc(NC(=O)Nc2ccc(Cl)c(Cl)c2)cc1	96.8%
C[C@H]1[C@H](OC(=O)CCC(=O)O)O[C@@H]2O[C@]3(C)CC[C@H]4[C@H](C)CC[C@@H]1[C@@]24OO3	-30.5% (active)
COc1cccc(NC(=O)c2cccc(C3CCc4c(cc(OC)c(OC)c4OC)O3)c2)c1 (configuration not stated)	44.2%
CCCCCN1C=C/C(=C\C(=O)N(C)c2ccccc2Br)c2ccccc21	76.9%
CC1(c2ccccc2Cl)NC(=O)NC1=O (configuration not stated)	87.8%
CCOC(=O)c1nc(Nc2cc(C)[nH]n2)c2ccccc2n1	106%
COc1cc(NCCCN=C(N)NC(N)=NC(C)C)c2ncccc2c1	85.7%
COc1ccc(C2CC(c3cc(OC)c(OC)c(OC)c3)=NN2C(C)=O)cc1OCC(=O)Nc1nc2ccc(C(F)(F)F)cc2s1 (configuration not stated)	79.1%
COC1=CC=CC2(OC)C3(O)CCCc4cccc(c43)N3C(=O)COC132 (configuration not stated)	98.6%
Cn1c(=O)c2c(nc(Br)n2CCC(=O)Nc2ccc(F)cc2)n(C)c1=O	91.8%
Cc1cc(O)c(C2=NN(c3ccc(S(N)(=O)=O)cc3)C(c3ccccc3Cl)C2)cc1Cl (configuration not stated)	-30.2% (active)
CC(=Nc1ccccc1)C1=C(O)C(Cc2ccc(F)cc2)NC1=O (configuration not stated)	-12.3% (active)
COc1cccc(-c2nc(SCC(=O)Nc3ccc(C(=O)/C=C/c4ccc(OC)c(OC)c4)cc3)[nH]c(=O)c2C#N)c1	98.2%
O=[N+]([O-])c1ccc(Br)o1	74.8%
O=C(O)c1ccc(N=CC(=O)c2ccc(-c3ccccc3)cc2)cc1	77.4%

Structure (SMILES)	growth
O=C(O)C1CN(c2cccc(Cl)c2)N(c2cccc(Cl)c2)C1=O (configuration not stated)	95.3%
COc1ccc(-c2nc(Nc3nc4ccccc4[nH]3)nc(N)c2C#N)cc1	97.8%
CC(=O)c1ccc(-n2c(-c3cc(-c4ccsc4)n[nH]3)n[nH]c2=S)cc1	112%
O=C(NCCc1ccccn1)OCc1nc2nc(Cl)nc(N3CCOCC3)c2[nH]1	-47.6% (active)
CCCCNC(=O)Oc1ccc(/C(=C(/CC)Cc2ccccc2)c2ccc(OCCCN(C)C)cc2)cc1	78%
COc1ccc(F)cc1/C=C/C(=O)/C=C(/C=C/c1cc(F)ccc1OC)OB(F)F	-8.82% (active)
COc1ccc(-c2nn(-c3cccc(Cl)c3)cc2/C=C2\NC(=S)N(c3ccc(Cl)cc3)C2=O)cc1	24.9%
CN(C)CCN1C(=O)c2cccc3c(-c4ccc5ncn(C6CCCCC6)c5c4)ccc(c23)C1=O	13.8%
CC1CCN(C(=O)OCc2nc3nc(Cl)nc(N4CCOCC4)c3[nH]2)CC1	-43.5% (active)
Cc1ccc(SC2c3ccc(C)cc3Oc3nc(N)c(C#N)c(N)c32)cc1 (configuration not stated)	-6.43% (active)
C/C(=C\c1csc(C)n1)[C@@H]1C[C@@H]2O[C@]2(C)CCC[C@H](C)[C@H](O)[C@@H](C)C(=O)C(C)(C)[C@@H](O)CC(=O)N1	0.771% (active)
COc1cc(CCC[P+](c2ccccc2)(c2ccccc2)c2ccccc2)c(OC)c(OC)c1OC	65.7%
O=S(=O)(Nc1cccc2cc(OS(=O)(=O)c3ccccc3)ccc12)c1ccccc1	41.4%
CO[C@H]1C[C@@H]2CC[C@@H](C)[C@@](O)(O2)C(=O)C(=O)N2CCCC[C@H]2C(=O)O[C@H]([C@H](C)C[C@@H]2CC[C@@H](OCCO)[C@H](OC)C2)CC(=O)[C@H](C)/C=C(\C)[C@@H](O)[C@H](OC)C(=O)[C@H](C)C[C@H](C)\C=C/C=C/C=C/1C	75.7%
CCC(C)C(N)C(=O)NC(CC(C)C)C(=O)N1CCCC1C(=O)NC(Cc1c[nH]c2ccccc12)C(=O)NC(CCCCN)C(=O)NC(Cc1c[nH]c2ccccc12)C(=O)N1CCCC1C(=O)NC(Cc1c[nH]c2ccccc12)C(=O)NC(Cc1c[nH]c2ccccc12)C(=O)N1CCCC1C(=O)NC(Cc1c[nH]c2ccccc12)C(=O)NC(CCCNC(=N)N)C(=O)NC(CCCNC(=N)N)C(N)=O (configuration not stated)	-2.6% (active)
CSc1ccccc1C#C/C=C\C#Cc1ccccc1N1CCCCC1=O	107%
